An excerpt weighted towards active compounds, which were near 3.1% of everything screened.
esBAF inh: blocks esBAF chromatin remodeling in mouse ES cells; Bmi1-luciferase knock-in reporter, 24 h; 100% = twice the neutral-well signal; reporter increase, % at 12.5 µM; actives 2% (n = 350,000); AID 602393; in the data active = activation above about 40%; inconclusive = no clear call, values can overlap the other calls;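 note: a rise in the Bmi1 reporter signal indicates esBAF inhibition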
MITF TRPM1 HTS: activators of MITF-driven TRPM1 promoter activity in SK-MEL-5 cells; AID 588334; SK-MEL-5 TRPM1-promoter luciferase, 24 h; % of positive control, neutral wells = 0; activation, % at 12.5 µM; actives 0.75% (n = 300,000);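 active = mean activation of at least 80% with every replicate also reaching 80%; inconclusive = mean reaches 80% but some replicate falls short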
Statin myotox sup: protects C2C12 myotubes from simvastatin toxicity | ATP luminescence, 48 h; scaled: DMSO 0, geranylgeraniol control 100 | rescue of ATP level, % at 7.49 µM | actives 0.78% (n = 330,000);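 active = mean ATP rescue above about 67%, or every replicate alone reaching that limit, limit read from the data, passing the limit was not always enough; inconclusive = no clear call, values can overlap the other calls; inactive = mean under the limit and some replicate under it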;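 note: myotubes were challenged with 10 µM simvastatin during compound exposure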
Wnt act: Wnt/beta-catenin pathway activation. Wnt/beta-catenin reporter cell assay, activator, plate reader. activation, % at 9.35 µM. actives 1.2% (n = 300,000); in the data active = activation above about 30%, passing the limit was not always enough; inconclusive = no clear call, values can overlap the other calls
Rtt109 HAT inh: blocks Candida albicans Rtt109/Vps75 acetyltransferase activity | Q5AAJ8 | purified Rtt109/Vps75, ThioGlo CoA-SH fluorescence, 4 h | inhibition, % at 34.9 µM | actives 0.16% (n = 330,000) | AID 540336;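 active = inhibition of at least 50% in every replicate; inconclusive = best replicate reaches 50% inhibition but some replicates fall short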
Target sequence (Q5AAJ8 whole entry, looked up): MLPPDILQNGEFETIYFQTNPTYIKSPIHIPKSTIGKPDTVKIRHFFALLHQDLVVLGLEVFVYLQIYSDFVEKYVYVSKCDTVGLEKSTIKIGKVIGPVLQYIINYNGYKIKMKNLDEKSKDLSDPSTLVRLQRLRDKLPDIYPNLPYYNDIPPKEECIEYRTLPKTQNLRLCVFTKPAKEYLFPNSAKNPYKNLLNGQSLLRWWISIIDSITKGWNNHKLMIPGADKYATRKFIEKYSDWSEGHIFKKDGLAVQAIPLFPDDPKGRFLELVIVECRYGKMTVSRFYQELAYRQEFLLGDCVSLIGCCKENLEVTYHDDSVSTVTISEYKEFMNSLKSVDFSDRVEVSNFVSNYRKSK
Of the large screens only hits and unclear results are named; the others gave an inactive call.

CN1c2ccc(C#Cc3cccnc3)cc2[C@@H]2[C@@H](CCN2S(=O)(=O)c2cccc(F)c2)[C@@H]1CO	none (no result: MITF TRPM1 HTS, Wnt act, Rtt109 HAT inh)
Cc1cccc(NC(=O)/C=C/c2ccc(Cl)cc2)n1	MITF TRPM1 HTS 90 (no result: esBAF inh, Statin myotox sup, Wnt act)
C[C@H](CO)N1C[C@H](C)[C@H](CN(C)S(C)(=O)=O)OCCCC[C@H](C)Oc2ccc(NS(=O)(=O)c3cccs3)cc2C1=O	none (no result: MITF TRPM1 HTS, Statin myotox sup, Wnt act, Rtt109 HAT inh)
Cn1c(=O)n(CCOc2ccc([N+](=O)[O-])cc2)c2ccccc21	none (no result: esBAF inh, MITF TRPM1 HTS, Statin myotox sup)
CC(OC(=O)c1ccc(-n2cnnn2)cc1)C(=O)Nc1ccccc1F (stereo not given)	Wnt act 51
O=c1sc2ccccc2n1CCOc1ccccc1	esBAF inh 44.9
CN1CCc2c(sc3c2C(=O)NC(c2cccc(OC(=O)c4cccs4)c2)N3)C1 (stereo not given)	esBAF inh 42.4 (no result: MITF TRPM1 HTS)
COc1ccc(S(=O)(=O)N[C@@H]2CC[C@@H](CC(=O)O)O[C@@H]2CO)cc1	none (no result: MITF TRPM1 HTS, Wnt act, Rtt109 HAT inh)
Cc1ccc(O)c(C(=O)c2cc(C#N)c(=O)n(CC3CCCO3)c2)c1 (stereo not given)	Statin myotox sup 95
Cc1ccc(CN(C(=O)c2cc3ccccc3oc2=O)C2CCS(=O)(=O)C2)cc1 (stereo not given)	none (no result: Wnt act)
Cc1cccc(NC2=NC(C)(C)N=C(N)N2)c1C	Statin myotox sup 112
COc1ccc(N=C(C)C2=C(O)c3ccccc3C2=O)cc1	Wnt act 58 (no result: esBAF inh, Statin myotox sup)
CO[C@H]1CN(C)C(=O)c2ccc(NC(=O)C3CC3)cc2OC[C@H](C)N(C(=O)c2ccncc2)C[C@H]1C	none (no result: MITF TRPM1 HTS, Wnt act, Rtt109 HAT inh)
CC(OC(=O)c1ccc(-n2cnnn2)cc1)C(=O)Nc1ccc(F)c(F)c1F (stereo not given)	none
CSc1nc2c(cnn2-c2ccccc2)c(=O)n1N	esBAF inh 48 (no result: Wnt act)
C[C@H]1CN([C@@H](C)CO)C(=O)c2cc(C3=CCCCC3)cnc2O[C@@H]1CN(C)C(=O)C1CCOCC1	none (no result: MITF TRPM1 HTS, Wnt act, Rtt109 HAT inh)
C[C@H](CO)N1C[C@H](C)[C@@H](CN(C)Cc2ccc(C(F)(F)F)cc2)Oc2ccc(NS(=O)(=O)c3ccc(F)cc3)cc2CC1=O	Statin myotox sup 83 (no result: MITF TRPM1 HTS, Wnt act, Rtt109 HAT inh)
O=C1NC(=Nc2ccccc2)S/C1=C/c1cccs1	Wnt act 51 (no result: esBAF inh, Statin myotox sup)
Cc1ccccc1-c1nnc(SCC#N)o1	none (no result: esBAF inh, Statin myotox sup)
CCNC(=O)C[C@@H]1C=C[C@H](NC(=O)NC2CCCCC2)[C@H](CO)O1	none (no result: MITF TRPM1 HTS, Wnt act, Rtt109 HAT inh)
CCOc1ccc(C2NC(=O)C(C#N)=C(S)N2c2ccc(OC)cc2)cc1OC (stereo not given)	Rtt109 HAT inh 144.1 (no result: esBAF inh, Statin myotox sup, Wnt act)
C[C@@H]1CN([C@@H](C)CO)C(=O)Cc2cc(NC(=O)Cn3cnnn3)ccc2O[C@@H]1CN(C)Cc1ccc2c(c1)OCO2	none (no result: MITF TRPM1 HTS, Wnt act, Rtt109 HAT inh)
Cc1ccc(C(=O)Nc2cccnc2Cl)cc1Cl	esBAF inh 53.9
O=C(Nc1ccccc1F)NC1CCCCCCC1	esBAF inh 54
Cc1ccccc1/C=C1\CCCc2ccccc2C1=O	esBAF inh 82, Wnt act 77 (no result: MITF TRPM1 HTS)
CCOC(=O)c1sc(NC(=O)c2ccc(Cl)s2)cc1C	esBAF inh 61.5
CCOc1ccc(N=C(C)C2=C(O)c3ccccc3C2=O)cc1	Wnt act 39 (no result: esBAF inh, MITF TRPM1 HTS, Statin myotox sup)
CCS(=O)(=O)N1Cc2ccccc2CC1C(=O)Nc1cccc(OC)c1 (stereo not given)	esBAF inh 53
O=C(Nc1ccc(NC(=O)c2ccco2)cc1)c1ccco1	esBAF inh 46
CCCn1cc(SCC(=O)Nc2cc(C)on2)c2ccccc21	none
C[C@H](CO)N1C[C@H](C)[C@@H](CN(C)C(=O)NC2CCCCC2)OCCCC[C@H](C)Oc2ccc(NC(=O)Nc3cccc4ccccc34)cc2C1=O	Statin myotox sup 122 (no result: MITF TRPM1 HTS, Wnt act, Rtt109 HAT inh)
CC(=O)Cn1nnc2sc(-c3ccccc3)cc2c1=O	MITF TRPM1 HTS 89 (no result: esBAF inh, Statin myotox sup)
COc1ccc(NC(=O)Nc2ccc3c(c2)C(=O)N([C@@H](C)CO)C[C@H](C)[C@@H](CN(C)Cc2ccccc2)O3)cc1	none (no result: MITF TRPM1 HTS, Wnt act, Rtt109 HAT inh)
Cc1noc(C)c1S(=O)(=O)N(C)C[C@@H]1Oc2ccc(NC(=O)Nc3ccccc3)cc2CC(=O)N([C@H](C)CO)C[C@H]1C	none (no result: MITF TRPM1 HTS, Wnt act, Rtt109 HAT inh)
S=C(Nc1cccc2ccccc12)Nc1cccc2ccccc12	none
C[C@H]1CCCCO[C@H](CN(C)C(=O)NC2CCCCC2)[C@@H](C)CN([C@@H](C)CO)C(=O)c2cc(NC(=O)CCCN(C)C)ccc2O1	none (no result: MITF TRPM1 HTS, Statin myotox sup, Wnt act, Rtt109 HAT inh)
Cc1ccsc1C(=O)OCC(=O)NCCNC(=O)COC(=O)c1sccc1C	none
CCN(CC(=O)Nc1ccc2c(c1)OCCO2)C(=O)/C=C/c1cccc(Br)c1	esBAF inh 63
COc1ccc(S(=O)(=O)Nc2ccc3c(c2)CC(=O)N([C@H](C)CO)C[C@H](C)[C@@H](CN(C)Cc2ccc(Cl)c(Cl)c2)O3)cc1	Statin myotox sup 201 (no result: MITF TRPM1 HTS, Wnt act, Rtt109 HAT inh)

Source: PubChem (Broad Institute)
